From ChEMBL document CHEMBL4513216, “Probing the Open Global Health Chemical Diversity Library for Multistage-Active Starting Points for Next-Generation Antimalarials” (ACS Infect Dis, 2020)
The whole screen tested about 69,000 compounds, of which about 8,600 (12%) showed an effect of 50% or more. The list comes from a sample in which strong results are over-represented; it also holds similar structures and randomly drawn compounds.

The molecules below were run on Plasmodium berghei (assay: Screen against P. berghei liver stage (PbLuc), transformed with Luciferase, at 10uM). Conditions: tested at 10 uM.
Format: functional, HepG2
Molecule Cc1nc(N(C)C)nc(C)c1NS(=O)(=O)c1ccc(OC(F)(F)F)cc1 has an INHIBITION of -2.09%. Work on CNC(=O)C1(CCCc2ccncc2)CCCCN1 (configuration not stated) yielded an INHIBITION of -4.51%. Work on c1cnn(C2CN(Cc3nc(-c4ccsc4)no3)C2)c1 yielded an INHIBITION of 17%. O=C(Cc1ccccc1)N1CC[C@@H]2CNS(=O)(=O)[C@@H]2CC1 was tested, and the INHIBITION was 54.1%. O=C(c1ccco1)N1CC[C@@H]2O[C@@H](COCCN3CCCC3)CC[C@@H]21 showed an INHIBITION of 83.5%. With Cc1c(I)cccc1C(=O)NCC1(CO)CC1 the INHIBITION was -4.86%. Work on O=C(c1cccnc1)N1CCCC2(CCN(c3ccsc3)C2=O)C1 (configuration not stated) yielded an INHIBITION of -33.7%. CCNC(=O)N1CCC(c2ccccc2)C1 (configuration not stated) showed an INHIBITION of -31%. With OCCn1nccc1C1CCN(CCOc2cccc(F)c2)CC1 the INHIBITION was 31.9%. With Cc1ccsc1C(=O)N1CCN(Cc2cscn2)CC1 the INHIBITION was -6.14%. CN(c1nccc(-c2cnc3sccn3c2=O)n1)C1CCCCC1 was tested, and the INHIBITION was 18.9%. For CCOc1ncccc1NC(=O)c1ccc(C)s1, the INHIBITION was 23.2%. For COc1ncccc1CNC(=O)c1cc(C)on1, the INHIBITION was -41.1%. Molecule CC1(C)[C@H](Cc2cc(CO)on2)C[C@@H]1NCc1ccc(CO)o1 has an INHIBITION of 58.5%. For Cc1nn(C)c(C)c1C(C)NC(=O)Nc1cccnc1N1CCCC1 (configuration not stated), the INHIBITION was 11.6%. COc1ccc(-c2cc(C3(O)CCCC3)on2)cc1 was tested, and the INHIBITION was -111%. With CCC(NC(=O)C1CCN(C(=O)C2CC2)CC1)c1cn2cccnc2n1 (configuration not stated) the INHIBITION was 22.9%. Molecule Cc1cccc(CN2CCCC3(CCN(c4cccnc4)C3=O)C2)n1 (configuration not stated) has an INHIBITION of 29%. For O=C(c1[nH]nc(C2CC2)c1Cl)N1CCN(C2CC2)CC1, the INHIBITION was 8.13%. Cc1nn(CCC#N)c(C)c1CCC(=O)N(C)C gave an INHIBITION of 49.5%. CC(=O)Nc1nc(C2CCN(C(=O)Cc3ccccc3)CC2)cs1 was tested, and the INHIBITION was 0.301%. CN(C)CCCNCCC(Cc1ccccc1)C1CCOC(C)(C)C1 (configuration not stated) showed an INHIBITION of 56.7%. Molecule COC1CCN(S(=O)(=O)N2CCCC2c2ccco2)CC1 (configuration not stated) has an INHIBITION of 49%. COC(=O)c1oc(CNC(C)(C)CO)cc1C showed an INHIBITION of -3.35%. For Cc1cc(C)n(CC2CCCN2C(=O)c2ccc3c(c2)OCO3)n1 (configuration not stated), the INHIBITION was 52.1%. In the case of NC(=O)COc1ccc(CNCc2cc(F)ccc2F)cc1, the INHIBITION is reported as 1.56%. With Cc1ccc(CN2CC[C@H]3OCC[C@@H](C(=O)NCC4CC4)[C@@H]3C2)s1 the INHIBITION was 5.96%. For CNc1ncccc1C(=O)N1CCN(Cc2ccc(C)cc2)C(=O)C1C (configuration not stated), the INHIBITION was -11.5%. In the case of Cc1cc(CNc2ccc(C(F)(F)F)cc2)no1, the INHIBITION is reported as 30.4%. COCCN1CCO[C@@H]2CN(C(=O)c3ccc4[nH]ccc4c3)CC[C@@H]2C1 was tested, and the INHIBITION was 1.36%. COCC1(CNC(=O)Nc2cc(F)ccc2OC)CCCC1 was tested, and the INHIBITION was 51.4%. In the case of FC(F)(F)c1ccnc(N2C[C@H]3CCN(c4cccnc4)C[C@H]3C2)n1, the INHIBITION is reported as 5.96%. Molecule CCC1c2ccsc2CCN1C(=O)NCCc1ccccn1 (configuration not stated) has an INHIBITION of 0%. Work on NC(=O)c1cccc(CCNCc2cccs2)c1 yielded an INHIBITION of 27.7%. CC(C)c1nc(C(=O)N2CCOCC2CC(=O)c2ccco2)cs1 (configuration not stated) was tested, and the INHIBITION was 37.4%. O=C1CC(c2ccc(CO)o2)c2cnn(Cc3ccco3)c2N1 (configuration not stated) gave an INHIBITION of 67.6%. Molecule CC(C)n1nc(CN2CCCC2=O)c2c1CN(C(=O)c1ccno1)C2 has an INHIBITION of 27.5%. In the case of Cc1ccc(CN2CCC3(CCC3NS(=O)(=O)c3ccccc3)CC2)o1 (configuration not stated), the INHIBITION is reported as -12.4%. In the case of CCN1CCN(C(=O)c2cc(NC(=O)c3ccccc3)n(C)n2)CC1, the INHIBITION is reported as 75.7%. Cc1nc(CNCC2Cn3nncc3CO2)cs1 (configuration not stated) showed an INHIBITION of 5.89%. In the case of CN(C(=O)c1cccc2[nH]ncc12)C1CCN(c2ccccn2)CC1, the INHIBITION is reported as 59.7%. For Cc1ccc(S(=O)(=O)NCCOc2ccc3nnc(C)n3n2)s1, the INHIBITION was 57.4%. Work on Cc1ccc(-c2ccccc2CC2(C(=O)NC(C)C)CCCNC2)cc1 (configuration not stated) yielded an INHIBITION of 42.1%. Molecule Cc1ccc(-c2nc(C(=O)N3CCOCC3)cs2)c(C)c1 has an INHIBITION of -3.85%. For CCn1cc(C(=O)N2CCCC(c3[nH]ncc3S(C)(=O)=O)C2)cn1 (configuration not stated), the INHIBITION was 16.9%. Work on CCN1CC2(CC1=O)CN(Cc1cnn(C)c1)CCN(C(=O)C(C)C)C2 (configuration not stated) yielded an INHIBITION of 9.54%. In the case of CCn1cc(CNCCNc2ncc(Cl)cc2Cl)cn1, the INHIBITION is reported as 15.7%. COc1cccc(S(=O)(=O)CCN2CCn3c(C)nnc3C2)c1 gave an INHIBITION of -17%. For CCCn1nccc1-c1cc(C2CCN(C(C)=O)CC2)ccn1, the INHIBITION was 12.3%. CC(C)(C)c1nnnn1CC(=O)N(CCC#N)c1ccccc1 showed an INHIBITION of 65.6%. Molecule COCC(NC(=O)c1ccoc1C)c1cccc(C(F)(F)F)c1 (configuration not stated) has an INHIBITION of 17.8%. With COc1ccccc1CNC(C)c1ccc2[nH]c(=O)[nH]c2c1 (configuration not stated) the INHIBITION was 7.12%. For CC(=O)N1CC(C(=O)N2CCCC(Cn3ccnc3C)C2)C1 (configuration not stated), the INHIBITION was -3.7%. Work on Cc1nn(C)c(C)c1CN(C)C(=O)c1cc(C(F)(F)F)n(C)n1 yielded an INHIBITION of 42.45%. O=C(NCCc1cccs1)[C@]12COC[C@H]1CN(C1CCOCC1)C2 was tested, and the INHIBITION was 61.1%. With CC(C)n1cnnc1CNC(=O)c1cnc2ccccc2n1 the INHIBITION was -4.73%. Molecule Nc1cc(C(=O)N2CCCC3(C=Cc4ccccc4O3)CC2)ccn1 (configuration not stated) has an INHIBITION of 34.8%. CN1C(=O)CC(c2cnn(C)c2)C12CCN(C(=O)C1CC=CC1)CC2 (configuration not stated) showed an INHIBITION of -16.5%. In the case of Cc1cccc(C(=O)N2CCN(CCC(C)C)CC2)n1, the INHIBITION is reported as 50.3%. Molecule Cc1nccn1CCC1CCNCC1 has an INHIBITION of 39.6%. CC(Cn1cccn1)NCc1csc(COc2ccccc2)n1 (configuration not stated) showed an INHIBITION of -2.53%. Cc1ncc(CN(C)C(=O)Nc2cccc(CN3CCOC3=O)c2)s1 showed an INHIBITION of 52.8%. Clc1ccc(-n2cc(CNC3CCc4ncnn4C3)cn2)cc1 (configuration not stated) showed an INHIBITION of 51.3%. In the case of COC(=O)COn1c(SC)nc2ccccc2c1=O, the INHIBITION is reported as 48%. Work on O=C(NC1CC1)C1=CC2(CCN(CCO)CC2)c2ccccc21 yielded an INHIBITION of 28.4%. For CN1CCN(Cc2cccnc2)C2(CCN(c3ncc(F)cn3)C2)C1=O (configuration not stated), the INHIBITION was -8.19%. For Cn1nc(CN2CCCC2)c2c1CN(CC1CC1)CC2, the INHIBITION was 11.6%. With c1cc(CN2CCCn3cnc(COCC4CC4)c3C2)ccn1 the INHIBITION was 18.5%. In the case of COc1ncccc1C(=O)N1CC[C@H]2C[C@H](c3nnc(C)[nH]3)O[C@@H]2C1, the INHIBITION is reported as 15.4%. Work on CNc1cc(N2CCCC2CNCc2ccccn2)ncn1 (configuration not stated) yielded an INHIBITION of -21.3%. CC(O)c1cnn(-c2ccccc2)c1 (configuration not stated) gave an INHIBITION of -6.04%. Cn1ccc(C(=O)NCCOc2ccc(C(C)(C)C)cc2)cc1=O was tested, and the INHIBITION was 20.3%.
